Source: PubChem BioAssay (National Center for Advancing Translational Sciences (NCATS))
Most compounds without a hit are left out; they make up all but 10% or so of the library.
PNC inhibitor: perinucleolar compartment assembly inhibition; hit rate 3.1% among 140,000; activity change (PNC), negative = inhibition, % at 10 µM; PC3M PTB-GFP, PNC prevalence imaging, 16 h; hits give low values;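 active = readout at or below -70, meaning at least 70% loss of cells showing the perinucleolar compartment, a nuclear body marking cancer cells; inconclusive = readout between -30 and a set limit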
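Read-out is percentage of cells bearing a perinucleolar compartment, from automated 20x imaging of fixed, Hoechst-stained PC3M PTB-GFP cells. Cells were seeded 4 h, then exposed 16 h to compound (23 nl of library stock) in duplicate plates.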
ALDH1A1 inh: ALDH1A1 (human) enzyme inhibition | P00352 | Purified ALDH1A1, NADH fluorescence, propionaldehyde substrate | Potency, µM (titrated, usually from 75.3 µM), most hits filed as inhibitors | hit rate 7.3% among 220,000; active = well fitted inhibition curve with a large enough effect, not every such curve was filed as active; inconclusive = small, poorly fitted or top-dose-only effect, or another doubt; inactive = no such curve, though single readings can be large or run the other way
HPGD inh: blocks human HPGD enzyme activity. purified HPGD, NADH fluorescence kinetic, PGE2 substrate. Potency, µM, most hits filed as inhibitors. hit rate 4.3% among 150,000. AID 894; active = well fitted inhibition curve with a large enough effect, not every such curve was filed as active; inconclusive = small, poorly fitted or top-dose-only effect, or another doubt; inactive = no such curve, though single readings can be large or run the other way
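NADH formation kinetics: reaction with 30 uM PGE2 and 1 mM NAD+ (final), 20 nM enzyme, Tris-HCl pH 8 with Tween 20, after 15 min compound preincubation at room temperature. Fluorescence change, last versus first of five reads.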
aGal spleen mod: alpha-galactosidase A (human) modulation. P06280. human spleen homogenate, 4MU-alpha-Gal fluorescence, 40 min. Potency, µM (top dose mostly 80 µM), usual class: inhibitors. hit rate 0.008% among 240,000. AID 2107
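Human spleen homogenate (1 ug) as enzyme source, 4-methylumbelliferyl-alpha-D-galactopyranoside 1 mM final, citrate/phosphate pH 5.0 with 0.01% Tween-20. Compounds 40 min at 37C, NaOH/glycine stop; fluorescence Ex 365/Em 440, Hill-fit AC50.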
GLA inh pH 4.5: blocks human alpha-galactosidase A at pH 4.5. AID 1467. purified enzyme, 4-MU-alpha-Gal fluorescence, pH 4.5. 230,000 tested, under 10 active. P06280. activity change, negative = inhibition, % at 105 µM
ALOX12 inhib: 12-hLO (ALOX12) enzyme inhibition; P18054; hit rate 0.12% among 150,000; purified 12-hLO, xylenol orange hydroperoxide absorbance; AID 1452; Potency, µM (doses to about 57.1 µM), usual class: inhibitors; note: nearly all actives have a fitted effect of over 55% in size
Target sequence (P18054 whole entry, looked up): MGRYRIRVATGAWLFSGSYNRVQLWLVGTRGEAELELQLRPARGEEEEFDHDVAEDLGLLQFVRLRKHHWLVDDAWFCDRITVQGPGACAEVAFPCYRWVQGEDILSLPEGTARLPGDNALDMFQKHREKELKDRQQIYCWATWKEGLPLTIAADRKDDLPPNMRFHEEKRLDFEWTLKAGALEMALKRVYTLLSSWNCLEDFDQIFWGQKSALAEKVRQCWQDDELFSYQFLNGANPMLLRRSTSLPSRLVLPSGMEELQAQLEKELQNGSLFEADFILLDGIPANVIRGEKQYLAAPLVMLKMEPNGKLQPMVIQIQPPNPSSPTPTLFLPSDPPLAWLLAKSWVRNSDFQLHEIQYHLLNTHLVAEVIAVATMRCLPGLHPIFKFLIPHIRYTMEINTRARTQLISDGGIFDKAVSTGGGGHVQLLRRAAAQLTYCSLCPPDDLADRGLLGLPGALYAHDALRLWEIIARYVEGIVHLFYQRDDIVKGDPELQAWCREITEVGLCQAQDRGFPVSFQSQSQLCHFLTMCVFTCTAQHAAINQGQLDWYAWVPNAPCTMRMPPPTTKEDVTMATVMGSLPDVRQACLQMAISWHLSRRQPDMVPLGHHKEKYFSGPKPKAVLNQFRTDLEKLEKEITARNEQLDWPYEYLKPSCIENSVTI
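Purified human 12hLO (150 nM final) was preincubated with compounds for 15 min at room temperature in 25 mM Hepes pH 7.0, 0.01% Triton X-100, then reacted with 40 uM arachidonic acid for 30 min. Hydroperoxide was detected with ferrous iron/xylenol orange.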
Numbers stand for hits; n = inactive; u = inconclusive; x = not tested or not shown; [ ] = remark or other dose. Unless noted, calls come from the whole dose curve; as a rule, active = well fitted curve in the direction sought with a large enough effect; inconclusive = small, poorly fitted or top-dose-only effect, or another doubt; inactive = no such curve, though single readings can be large; an effect the other way counts as inactive or inconclusive.

SMILES	PNC inhibitor	ALDH1A1 inh	HPGD inh	aGal spleen mod	GLA inh pH 4.5	ALOX12 inhib
CC1=NN(c2ccccc2)C(=O)/C1=C/c1c(O)n(-c2ccc(F)cc2)[nH]c1=O	n	20µM	n	n	n	n
Cc1ccc2[nH]c(C(=O)NN=C3CCCCC3)c(-c3ccccc3)c2c1	x	1.41µM	x	n	n	x
O=C(Nc1ccc(Br)cc1Cl)NC1CC1	x	n	x	n	n	x
O=c1c2ccccc2nnn1CSc1ccccc1	u	n	n	n	n	n
COc1ccc(-c2cc(N)n(S(=O)(=O)c3ccc(C)cc3)n2)c(OC)c1	-91	u	n	n	n	n
O=C(OCc1nc2ccccc2s1)[C@@H]1CCCN1S(=O)(=O)c1ccccc1F	u	7.9µM	n	n	n	n
COc1ccc(CCNC(=O)CC2SC(N)=NC2=O)cc1OC (stereo not drawn)	x	u	x	n	n	x
Cc1cccc(Nc2nnc(SCC(=O)Nc3cccc(S(=O)(=O)N4CCCCC4)c3)s2)c1	n	u	20µM	n	n	n
CC(C)CNc1nc2ncnc(N)c2[nH]1	x	n[13.5 µM]	n	x	x	n[11.4 µM]
CCN(CC)CCCn1c(=S)[nH]c2cc(OC)c(OC)cc2c1=O	u	n	n	n	n	n
COc1ccccc1N1C(=O)CC(N(O)c2ccccc2)C1=O (stereo not drawn)	x	n	x	n	n	x
NS(=O)(=O)c1ccc(NC(=S)Nc2ccn(Cc3cccc4ccccc34)n2)cc1	x	12.6µM	x	n	n	x
Cc1ccc(C(=O)NC(=S)Nc2cccc(NC(=O)c3ccccc3Cl)c2)cc1[N+](=O)[O-]	u	13µM	n	n	n	u
O=C(CSc1n[nH]c(=O)n1C1CC1)c1ccc2c(c1)OCCO2	x	u	x	n	n	x
COC(=O)CNC(=O)C1(CC(C)C)C=CCN1C(=O)c1ccccc1 (stereo not drawn)	x	n	n	n	n	n
Cc1ccc(S(=O)(=O)N2CCC(C(=O)OC(C)C(=O)NCc3ccc4c(c3)OCO4)CC2)cc1 (stereo not drawn)	n	n	18µM	n	n	n
S=C(NCc1ccccc1)NCc1ccc2c(c1)OCO2	u	u	15.8µM	n	n	n
CCCCOc1ccccc1C1C(C(=O)OC)=CN(CC)C=C1C(=O)OC	n	u	u	u	u	n
CC(=O)c1sc(NC(=O)c2ccccc2)nc1-c1ccccc1	x	u	x	n	n	x
COc1cc(/C=C2\S/C(=N/S(=O)(=O)c3ccccc3)NC2=O)c([N+](=O)[O-])cc1OC	n	n	7.1µM	n	n	n
COc1ccc(Cn2nnnc2CN2CCc3ccccc32)cc1	n	u	n	n	n	n
Cc1sc2nc(SCC(=O)NCc3ccco3)n(C)c(=O)c2c1C	n	n	n	n	n	n
NNC(=O)/C(=C\c1ccc(Br)cc1)NC(=O)c1cccs1	x	n	x	n	n	x
O=C(CSc1ccc(Cl)cc1)N1CCN(c2ncc(C(F)(F)F)cc2Cl)CC1	u	n	n	n	n	n
COc1ccc(-n2c(=O)c(-c3cc(F)cc(F)c3)nc3cncnc32)cc1	x	n	x	n	x	x
SMILES	PNC inhibitor	ALDH1A1 inh	HPGD inh	aGal spleen mod	GLA inh pH 4.5	ALOX12 inhib
CCc1ccc(C(C(=O)NCc2ccc(OC)cc2)N(CCOC)C(=O)Cc2cccs2)cc1 (stereo not drawn)	n	1.3µM	n	n	n	n
CC1(C)CC(=O)C(N=Nc2cccc([N+](=O)[O-])c2)=C(O)C1	x	x	x	n	n	x
COC(=O)N[C@@H](c1cccc(F)c1)C(C(C)=O)C(=O)OC (stereo partly drawn)	x	n	n	n	n	x
COc1ccc(C(=O)Nc2ccc(-c3nnn(CC(=O)NCc4ccco4)n3)cc2)cc1	x	x	x	n	n	x
COc1ccccc1CN(Cc1nc2ccccc2c(=O)[nH]1)C(=O)Nc1ccccc1C	-115	u	n	n	n	n
CC(C)COC(=O)CNc1n[nH]c(=S)[nH]c1=O	n	n	n	n	n	n
CC(/C=C/c1ccco1)=N/NC(=O)Cc1cccs1	n	2.8µM	n	n	n	n
N#CCCCCN1CCCC1	x	n	x	n	n	x
COc1ccc(/C=C(\C#N)C(=O)OCC(=O)NCc2ccccc2)cc1	n	u	u	n	n	n
CN(C)c1nc2c(c(=O)[nH]c(=O)n2C)n1Cc1ccccc1Br	n	n	18µM	n	n	n
COc1ccc(S(=O)(=O)Nc2cc(C(C)C)c(O)cc2C)cc1	n	0.316µM	n	n	n	n
O=C(NCc1ccco1)c1nn2c(C(F)(F)F)cc(-c3cccs3)nc2c1Br	n	22µM	n	n	n	n
COCCCNC(=O)CN(C1CCCCC1)S(=O)(=O)c1ccc(C)cc1	n	14µM	n	n	n	n
Cc1cc(=O)oc2c1c(C)nn2-c1ccc(Br)cc1	x	u	x	n	n	x
O=C(C1CCCN(Cc2ccccc2Br)C1)N1CCCCC1 (stereo not drawn)	n	n	25µM	n	n	n
C/C(N=NC(=[SH+])SCc1ccccc1)=C1\C=CC=CN1.[Cl][Cu]	x	2.5µM	3.5µM	x	x	x
CC#CC(C)C(OCOC)C(CC(C)Cc1cc(Br)cc(OCc2ccccc2)c1OC)OC (stereo not drawn)	x	u	x	n[17.5 µM]	x	x
CC1CCCCN1C(=O)CSc1nnc(-c2c[nH]c3ccccc23)o1 (stereo not drawn)	n	25µM	n	n	n	n
COc1ccc(S(=O)(=O)N2CCC(C(=O)N3CCCC3)CC2)cc1Cl	n	n	n	n	n	n
CC1(C)C(=O)NC2=C1C(=O)C(=O)c1ccccc12	x	28.2µM	n	n	n	n
CCN(CC)CCNC(=O)c1cc(Sc2nnc(C)s2)nc2ccccc12	n	n	1.26µM	n	n	n
COc1ccc(C(=O)N2CCN(C(=O)c3cc(OC)c(OC)c(OC)c3)CC2)cc1	n	14µM	n	n	n	n
CS(=O)(=O)N1CCC2(CC1)CN(Cc1nccs1)C2	x	n	n	n	x	n
COc1cc(C(=O)Nc2nnc(C(C)(C)C)s2)c([N+](=O)[O-])cc1OC	n	u	20µM	n	n	n
CCN1CCN(C(=O)NC(C(=O)NC2C(=O)N3C2SC(C)(C)C3C(=O)O)c2ccccc2)C(=O)C1=O (stereo not drawn)	x	n	n	n	n	n
O=C1Oc2ccccc2C(=O)/C1=C\N1C(=O)N/C(=C\c2ccccc2O)C1=O	x	u	n	x	x	n[11.4 µM]
